Each structure is given as a SMILES string. Records with an inconclusive call do not appear. Where a call stands in place of a potency, no number is given. A number with no mark means an inactive call. Activity calls are given as the source filed them. Calls follow the shape of the dose curve; as a rule, active = well fitted activation curve with a large enough effect in the signal ratio in the repeat runs (not every such curve was filed as active); inconclusive = weak or mixed curves, or effect the other way; inactive = no such curve, though single readings can be large or run the other way; the % refers to the signal ratio.
Potency is read from the fitted curve at half-maximal effect.

Glucocorticoid receptor (Homo sapiens), sequence (P04150 whole entry, looked up): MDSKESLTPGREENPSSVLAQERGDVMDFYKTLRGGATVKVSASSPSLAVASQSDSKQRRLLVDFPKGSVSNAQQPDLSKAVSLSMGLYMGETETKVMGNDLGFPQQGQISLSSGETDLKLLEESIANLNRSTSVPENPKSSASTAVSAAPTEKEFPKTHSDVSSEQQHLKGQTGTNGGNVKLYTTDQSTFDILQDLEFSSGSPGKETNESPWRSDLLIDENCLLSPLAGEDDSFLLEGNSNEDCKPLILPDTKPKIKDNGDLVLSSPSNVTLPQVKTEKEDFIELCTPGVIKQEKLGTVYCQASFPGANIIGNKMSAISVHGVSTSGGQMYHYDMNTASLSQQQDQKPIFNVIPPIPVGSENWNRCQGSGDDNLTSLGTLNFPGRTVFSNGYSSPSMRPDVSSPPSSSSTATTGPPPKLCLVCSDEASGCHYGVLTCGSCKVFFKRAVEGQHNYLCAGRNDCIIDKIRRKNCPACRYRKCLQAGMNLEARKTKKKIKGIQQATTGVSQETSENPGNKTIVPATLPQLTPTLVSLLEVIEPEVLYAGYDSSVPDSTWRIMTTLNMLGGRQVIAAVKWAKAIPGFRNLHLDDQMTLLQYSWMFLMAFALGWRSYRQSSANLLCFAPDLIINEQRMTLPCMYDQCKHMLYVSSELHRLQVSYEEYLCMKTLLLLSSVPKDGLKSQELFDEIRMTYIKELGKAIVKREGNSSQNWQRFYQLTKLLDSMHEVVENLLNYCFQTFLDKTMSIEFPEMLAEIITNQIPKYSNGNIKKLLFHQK

In the test the target is Glucocorticoid receptor (Homo sapiens) (UniProt P04150). The test is described as follows: qHTS assay to identify small molecule agonists of the glucocorticoid receptor (GR) signaling pathway (AID 720691). To be noted: GR-bla HeLa, beta-lactamase reporter ratio, 18 h; series mostly up to 62.4 µM; activation: at the top concentration. The source says:
U.S. Tox21 Program National Center for Advancing Translational Sciences [NCATS] NIH Chemical Genomics Center [NCGC] U.S. Environmental Protection Agency [EPA] National Institutes of Environmental Health Sciences [NIEHS] National Toxicology Program [NTP] U.S. Food and Drug Administration [FDA] Tox21 Assay Overview: The Glucocorticoid receptor (GR) is one of the members of the nuclear receptor family of ligand-dependent transcription factors. GR plays a critical role in carbohydrate, protein and lipid metabolisms and programmed cell death. CellSensor GR-bla HeLa cell line (Invitrogen) contains a beta-lactamase reporter gene under the control of the glucocorticoid response element stably integrated into HeLa cells, a cervical cancer cell line that expresses glucocorticoid receptor. The activation of the reporter gene under culture conditions can be detected by fluorescence intensity. This cell line has been used to screen the Tox21 10K compound library and to identify the compounds that activate the GR signaling.
Tox21 Assay Protocol Summary: The GR-bla HeLa cells were dispensed at 1500 cells/6 ul/well in 1536-well black wall/clear bottom plates using a Multidrop Combi (ThermoFisher Scientific, Waltham, MA) dispenser. After the assay plates were incubated at a 37 C/5% CO2 incubator for 4 hours, 23 nL of compounds dissolved in DMSO, positive controls or DMSO only was transferred to the assay plate by a pintool station (Kalypsys, San Diego, CA). The plates were incubated at 37 C for 18 hours. After 1 uL of LiveBLAzerTM B/G FRET substrate was added using a Flying Reagent Dispenser (Aurora Discovery, San Diego, CA), the plates were incubated at room temperature for 2 hours, and fluorescence intensity was measured by an Envision plate reader (PerkinElmer, Shelton, CT).
For orientation: Quantitative high-throughput screening tests each substance at several concentrations.
On to `CCCCOCCOP(=O)(OCCOCCCC)OCCOCCCC`, for which the Potency result is “inactive”.
On the same count and under the same terms, in the case of `Cc1ccc2c(c1N)C(=O)c1ccccc1C2=O` it was “inactive”.
As for `c1ccc(P(c2ccccc2)c2ccccc2)cc1`, the Potency result was “inactive”.
Same read-out and setting: next, `O=[N+]([O-])c1c(Cl)c(Cl)c(Cl)c(Cl)c1Cl`: “inactive”.
As to `CCC(C)c1ccc(O)cc1` (stereo not given), the Potency entry is “inactive”.
On the same count and under the same terms, next, `CC(C)C(=O)OCC(C)(C)C(OC(=O)C(C)C)C(C)C` (stereo not given): “inactive”; `O=P(Oc1ccccc1)(Oc1ccccc1)Oc1ccccc1`: “inactive”; `CNC(=O)Oc1cccc2c1OC(C)(C)O2`: “inactive”.
For `CCOc1cc(C=O)ccc1O`, the Potency result was “inactive”.
With `COP(=O)(OC)OC`, the Potency result was “inactive”.
Still for that read-out and setting: next, `CC(C)=CC1C(C(=O)OCc2coc(Cc3ccccc3)c2)C1(C)C` (stereo not given): “inactive”; `CCCCNC(=O)n1c(NC(=O)OC)nc2ccccc21`: “inactive”.
On to `CC(C)(OOC(C)(C)c1ccccc1)c1ccccc1`, for which the Potency result was “inactive”.
On the same count and under the same terms, in the case of `C=C(C)[C@H]1Cc2c(ccc3c2O[C@@H]2COc4cc(OC)c(OC)cc4[C@@H]2C3=O)O1` it was “inactive”; in that of `OCC(O)CO`, “inactive”.
Take `N#Cc1cc(Br)c(O)c(Br)c1`: the Potency result is “inactive”.
Regarding `N#CC(Br)Br`, the Potency result is “inactive”.
As for `CCCCC(CC)COC(=O)Cl` (stereo not given), the Potency entry is “inactive”.
On to `CCCCCCCCC(=O)NCc1ccc(O)c(OC)c1`, for which the Potency is 30.1 µM (active).
Still for that read-out and setting: in the case of `c1ccc(NNc2ccccc2)cc1` it was “inactive”; in that of `CCCCN(CC)c1c([N+](=O)[O-])cc(C(F)(F)F)cc1[N+](=O)[O-]`, “inactive”; in that of `Oc1cc(Cl)ccc1Cl`, “inactive”.
Same read-out and setting: next, `c1nc[nH]n1`: “inactive”; `N#CCCCl`: “inactive”; `c1ccc(N=Nc2ccccc2)cc1`: “inactive”.
Take `CCOP(=S)(OCC)O/N=C(\C#N)c1ccccc1`: the Potency result is “inactive”.
With `C=CC(=O)OCCO`, the Potency result was “inactive”.
Consider `O=C(Nc1ccc(Br)cc1)c1cc(Br)cc(Br)c1O`, for which the “activation” value is -3.96%.
As to `COC(=O)c1sccc1S(=O)(=O)NC(=O)Nc1nc(C)nc(OC)n1`, the Potency result is “inactive”.
As to `Cc1cc(Cl)ccc1OCCCC(=O)O`, the Potency result was “inactive”.
Same read-out and setting: next, `CCOc1cc(Oc2ccc(C(F)(F)F)cc2Cl)ccc1[N+](=O)[O-]`: “inactive”; `CCc1cccc(CC)c1N(COC)C(=O)CCl`: “inactive”.
The same measure, in the same setting: in the case of `Nc1c(Cl)cc([N+](=O)[O-])cc1Cl` it was “inactive”; in that of `Cc1ccc(N)c(N)c1`, “inactive”.
The same measure, in the same setting: next, `c1cc(OCC2CO2)ccc1Cc1ccc(OCC2CO2)cc1` (stereo not given): “inactive”; `C[C@]12CCC(=O)C(O)=C1CC[C@@H]1[C@@H]2CC[C@]2(C)C(=O)CC[C@@H]12`: “inactive”; `N[C@@H](Cc1ccc(N(CCCl)CCCl)cc1)C(=O)O`: “inactive”.
In the case of `C=C(C)C(=O)OCC1CO1` (stereo not given), the Potency result is “inactive”.
On the same count and under the same terms, in the case of `COP(=S)(OC)Oc1cc(Cl)c(Cl)cc1Cl` it was “inactive”.
Consider `Oc1cc(Cl)ccc1Oc1ccc(Cl)cc1Cl`, for which the “activation” value was -5.34%.

(Values after PubChem BioAssay (Tox21).)
